A selection: hits, their analogues and other compounds. The true share with any hit is near 4.1%.
ssDAF12 agonist = activators of S. stercoralis DAF-12 nuclear receptor; HEK293 ssDAF-12/GRIP1 lit1-tk-luc reporter, luminescence; % of 3 µM dafachronic acid response; activation, % at 6.8 µM; hit rate 1% among 370,000;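 active means activation above the mean over all tested compounds plus 3 SD, cut at about 0.9% in these data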
hcDAF12 agonist = activates DAF-12 receptor from parasite H. contortus. HEK293 hcDAF-12 lit1-tk-luc reporter, luminescence; 0% DMSO, 100% Δ7-dafachronic acid. activation, % at 6.8 µM. hit rate 1.4% among 370,000;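 active means activation above the mean of all tested compounds plus 3 SD, cut at about 5.5% in these data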
DAX1 inh-1 = inhibits human nuclear receptor DAX1; AID 504766; hit rate 0.99% among 340,000; inhibition, % at 6.75 µM; P51843; HEK293 Gal4-DAX1 luciferase reporter, luminescence;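 active means inhibition above the mean over all tested compounds plus 3 SD, cut at about 4.2% in these data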;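 further: inhibition shows as a rise in luminescence from relieved DAX1 repression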
hgDAF-12 ag = activates the H. glycines DAF-12 receptor ligand-binding domain; HEK293 GAL4-hgDAF12 UAS-luciferase reporter, agonist luminescence; normalized to butyrate control; activation, % at 6.8 µM; hit rate 1.8% among 370,000;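 active means activation above a cutoff set at the mean of all screened compounds plus 3 SD, cut at about 10% in these data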
DAX1 inh-2 = inhibitors of DAX1 repression of SF-1 activated StAR promoter; inhibition, % at 6.8 µM; hit rate 1.1% among 370,000; AID 652010; HEK293T StAR-luciferase reporter, SF-1/DAX-1 repression relief;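 active means inhibition above the mean over all tested compounds plus 3 SD, cut at about 3.6% in these data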;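 further: higher inhibition means more luminescence from relief of DAX-1 repression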
DAX1 conf = NR0B1 (human) inhibition, confirmation; inhibition, % at 6.8 µM; shares compounds with DAX1 inh-2; hit rate 87% among 2,400; HEK293T StAR-promoter luciferase reporter, SF-1/DAX-1 repression;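 active means inhibition above the average of every tested compound plus 3 SD, cut at about 3.8% in these data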;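 further: active compounds raise luminescence by relieving repression of the StAR reporter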
Target sequence (P51843 whole entry, looked up): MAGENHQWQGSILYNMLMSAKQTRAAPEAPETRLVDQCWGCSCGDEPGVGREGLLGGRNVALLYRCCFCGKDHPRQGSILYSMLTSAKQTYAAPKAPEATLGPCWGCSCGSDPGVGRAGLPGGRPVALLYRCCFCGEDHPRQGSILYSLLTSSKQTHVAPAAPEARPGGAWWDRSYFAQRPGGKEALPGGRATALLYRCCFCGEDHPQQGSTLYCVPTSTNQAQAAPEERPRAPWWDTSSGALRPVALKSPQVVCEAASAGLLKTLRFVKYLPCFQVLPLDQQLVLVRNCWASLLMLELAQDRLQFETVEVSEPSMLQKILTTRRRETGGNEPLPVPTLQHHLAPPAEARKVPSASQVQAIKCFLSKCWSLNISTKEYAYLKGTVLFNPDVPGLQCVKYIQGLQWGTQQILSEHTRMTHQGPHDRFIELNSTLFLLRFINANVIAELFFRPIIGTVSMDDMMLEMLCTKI
SF1 mutant ctr = nonselective inhibitor or artifact in SF-1 mutant DAX1 counter-screen; shares compounds with DAX1 inh-2; HEK293 StAR-luciferase, SF-1 AF2 mutant, luminescence; inhibition, % at 6.8 µM; hit rate 78% among 2,400;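 active means inhibition above the mean of all tested compounds plus 3 SD, cut at about 3% in these data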
LXRb hcDAF ctr = LXR-beta agonism as hcDAF-12 counter-screen. shares compounds with hcDAF12 agonist. HEK293 Gal4-LXR tk-luc reporter, luminescence, 24 h; normalized: DMSO 0%, positive control 100%. activation, % at 6.8 µM. 3,400 tested, under 10 active;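 active means mean percent activation of the reporter above a cutoff set as the average over tested compounds plus their standard deviation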
hcDAF12 ag = hcDAF-12 agonism, confirmation assay; hit rate 61% among 3,400; shares compounds with hcDAF12 agonist; activation, % at 6.8 µM; HEK293 hcDAF-12 lit1-tk-luc reporter, luminescence; % of Δ7-dafachronic acid response;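 active means mean activation across triplicate tests above the threshold derived from the earlier primary screen, cut at about 5.5% in these data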
hgDAF12 conf = confirmation of H. glycines DAF-12 agonists; activation, % at 6.8 µM; hit rate 80% among 3,300; shares compounds with hgDAF-12 ag; HEK293 GAL4-hgDAF12 luciferase reporter, agonist mode; percent of butyrate response;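 active means mean activation over triplicate wells above the hit cutoff derived from the earlier primary screen, cut at about 11% in these data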
LXR ag 2 = activates human LXR-beta, counter-screen for DAF-12 agonists. shares compounds with hgDAF-12 ag. HEK293 Gal4-LXR luciferase reporter, 24 h. activation, % at 6.8 µM. 3,300 tested, under 10 active;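 active means mean activation of the triplicate above a set limit carried over from the primary screen, none filed active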
Hits are given with their value; – = inactive; · = no result given.

SMILES	ssDAF12 agonist	hcDAF12 agonist	DAX1 inh-1	hgDAF-12 ag	DAX1 inh-2	DAX1 conf	SF1 mutant ctr	LXRb hcDAF ctr	hcDAF12 ag	hgDAF12 conf	LXR ag 2
Fc1ccc(-c2nc3n(n2)Cc2ccccc2-3)cc1	4.2	17.9	–	18.0	5.5	14.4	8.6	–	16.2	·	·
CCOC(=O)Cc1ccc(Nc2nc(NCc3cccs3)nc3ccsc23)cc1	–	–	·	–	–	·	·	·	·	·	·
COc1ccc(C2=NN3C(C2)c2ccccc2OC32C(=O)N(C)c3ccccc32)cc1 (stereo unspecified)	2.4	12	–	17	6.6	4.0	4.8	–	–	22	–
C=CCN1[C@@H](CC(C)C)COc2cccc(N3CCSCC3)c2S1(=O)=O	–	–	·	–	–	·	·	·	·	·	·
Nc1ccn([C@@H]2O[C@H](C(=O)N[C@H](Cc3ccccc3)C(=O)NCC(=O)N3CCOCC3)[C@@H](O)[C@H]2O)c(=O)n1	–	–	·	–	–	·	·	·	·	·	·
O=Cc1c[nH]c2ccc(S(=O)(=O)N3CCCCC3)cc12	–	–	–	–	–	·	·	·	·	·	·
Fc1cccc(/C=N/Nc2ccc3ccccc3n2)c1	1.7	11.6	–	20.9	6.7	16.3	6.6	–	11.4	19.7	–
O=C(O)c1ccc(N=Nc2c(O)[nH]c3ccccc23)cc1	2.0	12	–	16	5.9	11	5.7	–	9.9	17	–
Cc1nn(-c2ccccc2)c(Cl)c1/C=N/NC(=O)OC(C)(C)C	–	–	–	–	–	·	·	·	·	·	·
C/C=C/C(=O)N1CCc2cc(S(=O)(=O)N(C)Cc3ccco3)ccc21	–	–	·	–	–	·	·	·	·	·	·
Cc1ccc(-c2nc3ccc(Cl)cn3c2Cc2cccc(F)c2)cc1	–	–	·	20.7	6.5	9.7	4.9	·	·	10.7	–
COCCOCCn1c(/C=C/c2ccccc2)nc2ccccc21	–	–	–	13.2	6.2	13.7	6.8	·	·	14.9	–
CC(Cc1ccccc1)NC(=O)c1ccc([N+](=O)[O-])cc1 (stereo unspecified)	–	5.7	–	14.1	4.8	14.3	8.9	·	·	14.5	–
O=C(OCC(=O)N1CCN(c2ccccc2)CC1)c1ccccc1[N+](=O)[O-]	–	–	–	15.2	6.2	9.4	3.6	·	·	–	–
O=C(CSc1cccc2cccnc12)OCC(=O)c1ccc(Br)cc1	–	–	–	–	–	·	·	·	·	·	·
O=C(NCCN1CCC(n2c(=O)[nH]c3ccccc32)CC1)c1ccc(OC(F)(F)F)cc1	–	–	·	–	–	·	·	·	·	·	·
COc1ccc(/C=C/c2nc3ccccc3n2Cc2ccc(OC)c(OC)c2)cc1	0.9	7.7	–	26.8	5.9	19.4	6.8	–	8.6	15.1	–
CC(C)N1CCC(=NNC(=O)c2cccs2)CC1	1.5	6.1	–	14	9.6	–	–	·	·	–	–
COc1ccccc1C(=O)COC(=O)Cc1ccccc1F	–	–	–	–	–	·	·	·	·	·	·
CCc1cc(C(=O)Nc2ncccc2O)sc1C	–	6.4	–	20	20	21	9.0	·	·	25	–
O=C(NC1CCCCC1)c1ccc(-c2ccccc2F)o1	2.0	10.0	–	19.6	8.7	18.5	6.2	–	6.1	19.2	–
CC(=O)c1cc(-c2ccc3[nH]ccc3c2)c(=O)n2c1CCC2	–	–	·	–	–	·	·	·	·	·	·
Cc1ccsc1C(=O)NN=C1CCCCCC1	1.8	9.2	–	15	15	4.7	3.4	–	–	13	–
COc1ccc(CN=Cc2c(O)[nH]c3ccccc23)cc1	–	–	–	–	–	·	·	·	·	·	·
COc1cccc(/C=C/C(=O)Nc2cccc(C(C)=O)c2)c1OC	–	–	–	–	–	·	·	·	·	·	·
SMILES	ssDAF12 agonist	hcDAF12 agonist	DAX1 inh-1	hgDAF-12 ag	DAX1 inh-2	DAX1 conf	SF1 mutant ctr	LXRb hcDAF ctr	hcDAF12 ag	hgDAF12 conf	LXR ag 2
N#Cc1cccc(C(Br)S(=O)(=O)c2ccccc2)c1 (stereo unspecified)	–	–	–	–	–	·	·	·	·	·	·
Clc1ccc(CSc2nc3ccncc3[nH]2)cc1	–	5.9	–	18.6	8.4	12.0	5.9	·	·	19.4	–
O=C(NC1=NCCS1)c1csc2ccccc12	1.1	8.3	–	17.4	4.5	12.2	8.1	–	10.0	18.9	–
C/C(=N\Nc1cccc2cccnc12)c1ccccn1	2.0	14	–	28	6.3	17	7.8	–	13	23	–
O=C(Nc1ccc(Nc2cccnc2)cc1)c1c[nH]c2ccccc12	–	–	·	–	–	·	·	·	·	·	·
O=C(C1CCCN(S(=O)(=O)c2ccccc2F)C1)N1CCN(Cc2ccccc2)CC1 (stereo unspecified)	–	–	·	–	–	·	·	·	·	·	·
Cc1cccc(NC(=O)COc2ccc(Br)cc2)n1	–	–	–	–	–	·	·	·	·	·	·
Cc1ccc(C(=O)Cn2nnc3ccccc32)cc1C	–	5.9	–	17	4.8	9.3	5.7	·	·	17	–
Cc1cc(NC(=O)c2cccc(Cl)c2)n[nH]1	–	–	–	–	–	·	·	·	·	·	·
Cc1nn(-c2ccccc2)c(Cl)c1/C=N/Nc1ccc(Cl)c(C(=O)O)c1	1.2	9.9	–	24	7.5	16	7.9	–	11	27	–
COc1cccc(C(=O)/C=C2\Sc3ccccc3N2C)c1	2.6	13.0	–	28.2	5.4	11.4	10.0	–	9.1	21.6	–
CN(N=Cc1ccc([N+](=O)[O-])cc1)c1ccccn1	–	–	–	–	–	·	·	·	·	·	·
COc1ccc(C(=O)NCCNc2ccccc2[N+](=O)[O-])cc1	–	–	–	19	8.0	14	6.7	·	·	15	–
CNC(=S)Nc1ccc(-c2nc3ccc(C)cc3s2)cc1	1.8	7.3	–	18.2	5.9	11.8	6.2	–	8.9	24.2	–
Cc1ccc(C)c(OCC(=O)O/N=C(\N)c2cccnc2)c1	–	–	–	–	–	·	·	·	·	·	·
O=C(Nc1ncccc1O)c1ccc2c(c1)OCO2	–	–	–	37	17	27	14	·	·	39	–

Screens: PubChem, The Scripps Research Institute Molecular Screening Center
